Compounds without any hit were thinned out: in the full panel of roughly 79,000, 15% have a hit. Unmarked numbers belong to inactive results. Cut-off read from the data, not from the text of the source: active = growth inhibition above about 70%; inactive = the rest.

A short description of the first assay: NCI Yeast Anticancer Drug Screen. Data for the rad50 strain (AID 155).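 Note: 0% = growth of vehicle-only cultures of the same strain.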 Particulars: S. cerevisiae rad50 strain growth inhibition; at 50.0 µM; active compounds read high. In a few lines:
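Compounds were tested on a yeast strain with an engineered DNA damage repair alteration; the reported value is growth inhibition normalised to vehicle treatment.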
As for `Cc1ccc(C(CCCl)OC(C)C)cc1` (stereo not given), the growth inhibition is 7%.

Regarding `NC(=O)/C(=C\c1ccc(OCc2ccccc2)c(OCc2ccccc2)c1)NC(=O)c1ccccc1`, the growth inhibition is 41.2%.

As to `CC(=O)Oc1ncnc2c1cnn2C`, the growth inhibition was -8.95%.

As to `Nc1ccn(CCOC(=O)c2ccccc2)c(=O)n1`, the growth inhibition is -2%.

In the case of `Cc1cccc(C)c1NC(=O)Nc1cccc(O)c1`, the growth inhibition was -1.4%.

Regarding `Nc1ccc(Cc2ccc(N)c(Br)c2)cc1Br`, the growth inhibition was -0.75%.

On to `CC(C)(C)c1nc2c(o1)C(=Nc1ccc(F)cc1)c1ccccc1C2=O`, for which the growth inhibition is 8.6%.

On to `O=C(CCC(=O)Nc1cccc([N+](=O)[O-])c1)CC(=O)c1ccc(Cl)cc1`, for which the growth inhibition is -26.6%.

On to `O=C(Nc1ccccc1)Oc1ccc(C2CCCCC2)cc1`, for which the growth inhibition is 14.7%.

As to `c1ccc([P+](CCNCCNCC[P+](c2ccccc2)(c2ccccc2)c2ccccc2)(c2ccccc2)c2ccccc2)cc1`, the growth inhibition is 6.3%.

For `CC(=O)Nc1cc2c(cc1C=O)OCO2`, the growth inhibition is 19.6%.

As for `COc1ccccc1NC(=O)CC(=O)NN`, the growth inhibition was -0.25%.

On to `c1ccc2c(c1)Nc1nc3ccccc3nc1N2`, for which the growth inhibition is -40%.

In the case of `Cc1ccnc2[nH]c(-c3cccc(Cl)c3)cc(=O)c12`, the growth inhibition was -23.4%.

For the compound `COc1ccccc1CO`, the growth inhibition is 0.85%.

Regarding `Clc1nc(-c2ccccc2)nc2ccccc12`, the growth inhibition is -10.1%.

As for `CCOC(=S)SCCSC`, the growth inhibition is 11.7%.

Take `COc1cc(C(CC#N)CC#N)cc(OC)c1OC`: the growth inhibition is -3.4%.

For the compound `CN(C)C=Nc1ccn(C2CC(F)C(CO)O2)c(=O)n1` (stereo not given), the growth inhibition was 4.55%.

Turning to `CCCc1cc(=O)oc2c3c(c4c(c12)OC(C)(C)C=C4)OC(C)[C@H](C)[C@@H]3O` (stereo not given in full), the growth inhibition is 14.4%.

In the case of `CCOC(=O)C(C)CC(C)C(=O)OCC` (stereo not given), the growth inhibition was 20.6%.

Take `O=C1CCSc2nc(-c3ccc4c(c3)OCO4)nn21`: the growth inhibition is 7.2%.

`C#CCn1cc(F)c(=O)n(CC#C)c1=O`: the growth inhibition was -50.2%.

With `O=C1CCCS(=O)(=O)CCC1`, the growth inhibition was 7.4%.

On to `Clc1ccc(Cc2ccc(Br)cc2)cc1`, for which the growth inhibition is 43.6%.

As for `Fc1cc(Cl)c(F)cc1Cl`, the growth inhibition is -18%.

`O=C(NCCCl)Oc1cccn(C(=O)NCCCl)c1=O`: the growth inhibition is 7.15%.

Take `CCOC(=O)c1cnc2cc3c(cc2c1Nc1ccc2c(c1)OCO2)OCO3`: the growth inhibition is 12.4%.

Turning to `CCn1c2ccccc2c2c(-c3ccccc3)cc3c(c21)C(=O)N(c1ccccc1)C3=O`, the growth inhibition was -0.3%.

For `Fc1ccc2nncc(SCc3ccc(Cl)c(Cl)c3)c2c1`, the growth inhibition was -1%.

On to `CN1C(=O)C(/C=N/NC(=O)c2cccnc2)C(N)N(C)C1=O` (stereo not given), for which the growth inhibition is 4.85%.

Consider `Cn1c(-c2ccccc2)c/c(=N\NS(C)(=O)=O)c2cc(S(=O)(=O)O)ccc21`, for which the growth inhibition was -7.1%.

`Cc1ccccc1NC(=O)c1ccc(C(=O)Nc2ccccc2C)cc1`: the growth inhibition is 11%.

For the compound `Nc1cc(C(=O)O)c(O)c(Cl)c1O`, the growth inhibition is 31.3%.

For the compound `Cc1ccc(N(C(=O)CC(=O)N/N=C/c2ccccc2O)C(=O)c2ccccc2)cc1`, the growth inhibition is -6.55%.

`O=NN(Cc1ccc(Cl)cc1)NC1=NCCN1`: the growth inhibition is 5.55%.

Take `CC(=O)c1cc(-c2ccccn2)c(=O)n2ccccc12`: the growth inhibition is 26.1%.

For the compound `C=CC(=NC(C)C)N(C)c1ccccc1`, the growth inhibition is 5.2%.

Turning to `S=C(SSSC(=S)N(C1CCCCC1)C1CCCCC1)N(C1CCCCC1)C1CCCCC1`, the growth inhibition was 1.5%.

As to `C=C1C2CC[C@@]3(CC[C@@H]4[C@@]5(C)CCC[C@@]4(CN4CCO[C@H]45)[C@@H]3C2)[C@@H]1O`, the growth inhibition is -2.4%.

The next assay can be described thus: NCI Yeast Anticancer Drug Screen. Data for the mec2-1 strain (AID 157). The note with it: S. cerevisiae mec2-1 strain, at 50.0 µM, active compounds read high. Summed up:
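Strain: mec2-1 (DNA repair/cell cycle alteration). Compound exposure, then growth measured; inhibition expressed relative to vehicle.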
Take `Cc1ccc(C(CCCl)OC(C)C)cc1` (stereo not given): the growth inhibition is 7.35%.

As for `NC(=O)/C(=C\c1ccc(OCc2ccccc2)c(OCc2ccccc2)c1)NC(=O)c1ccccc1`, the growth inhibition was 22.4%.

Take `CC(=O)Oc1ncnc2c1cnn2C`: the growth inhibition was -1.65%.

`Nc1ccn(CCOC(=O)c2ccccc2)c(=O)n1`: the growth inhibition was -28%.

As for `Cc1cccc(C)c1NC(=O)Nc1cccc(O)c1`, the growth inhibition was 34.8%.

Turning to `Nc1ccc(Cc2ccc(N)c(Br)c2)cc1Br`, the growth inhibition is 13.9%.

In the case of `CC(C)(C)c1nc2c(o1)C(=Nc1ccc(F)cc1)c1ccccc1C2=O`, the growth inhibition is 3.15%.

In the case of `O=C(CCC(=O)Nc1cccc([N+](=O)[O-])c1)CC(=O)c1ccc(Cl)cc1`, the growth inhibition is -4%.

For `O=C(Nc1ccccc1)Oc1ccc(C2CCCCC2)cc1`, the growth inhibition was 22.1%.

Regarding `c1ccc([P+](CCNCCNCC[P+](c2ccccc2)(c2ccccc2)c2ccccc2)(c2ccccc2)c2ccccc2)cc1`, the growth inhibition was 9.25%.

In the case of `CC(=O)Nc1cc2c(cc1C=O)OCO2`, the growth inhibition is 9.7%.

For `COc1ccccc1NC(=O)CC(=O)NN`, the growth inhibition is 2.15%.

As to `c1ccc2c(c1)Nc1nc3ccccc3nc1N2`, the growth inhibition was -5.7%.

On to `Cc1ccnc2[nH]c(-c3cccc(Cl)c3)cc(=O)c12`, for which the growth inhibition is -18.6%.

Regarding `COc1ccccc1CO`, the growth inhibition is -13.8%.

`Clc1nc(-c2ccccc2)nc2ccccc12`: the growth inhibition is -17.6%.

Regarding `CCOC(=S)SCCSC`, the growth inhibition is 6.3%.

As to `COc1cc(C(CC#N)CC#N)cc(OC)c1OC`, the growth inhibition is -15.8%.

As to `CN(C)C=Nc1ccn(C2CC(F)C(CO)O2)c(=O)n1` (stereo not given), the growth inhibition is 13.2%.

For the compound `CCCc1cc(=O)oc2c3c(c4c(c12)OC(C)(C)C=C4)OC(C)[C@H](C)[C@@H]3O` (stereo not given in full), the growth inhibition is 11.4%.

As for `CCOC(=O)C(C)CC(C)C(=O)OCC` (stereo not given), the growth inhibition was -26%.

Turning to `O=C1CCSc2nc(-c3ccc4c(c3)OCO4)nn21`, the growth inhibition was -8.5%.

For the compound `C#CCn1cc(F)c(=O)n(CC#C)c1=O`, the growth inhibition was -30.8%.

With `O=C1CCCS(=O)(=O)CCC1`, the growth inhibition is 11.5%.

Turning to `Clc1ccc(Cc2ccc(Br)cc2)cc1`, the growth inhibition was -10.3%.

Regarding `Fc1cc(Cl)c(F)cc1Cl`, the growth inhibition is -17.8%.

For `O=C(NCCCl)Oc1cccn(C(=O)NCCCl)c1=O`, the growth inhibition is 9.7%.

In the case of `CCOC(=O)c1cnc2cc3c(cc2c1Nc1ccc2c(c1)OCO2)OCO3`, the growth inhibition was 13.3%.

`CCn1c2ccccc2c2c(-c3ccccc3)cc3c(c21)C(=O)N(c1ccccc1)C3=O`: the growth inhibition is -8.95%.

As for `Fc1ccc2nncc(SCc3ccc(Cl)c(Cl)c3)c2c1`, the growth inhibition is 0.15%.

With `CN1C(=O)C(/C=N/NC(=O)c2cccnc2)C(N)N(C)C1=O` (stereo not given), the growth inhibition is 18.2%.

Take `Cn1c(-c2ccccc2)c/c(=N\NS(C)(=O)=O)c2cc(S(=O)(=O)O)ccc21`: the growth inhibition is -27.7%.

`Cc1ccccc1NC(=O)c1ccc(C(=O)Nc2ccccc2C)cc1`: the growth inhibition is -10.8%.

`Nc1cc(C(=O)O)c(O)c(Cl)c1O`: the growth inhibition is 7.05%.

For `Cc1ccc(N(C(=O)CC(=O)N/N=C/c2ccccc2O)C(=O)c2ccccc2)cc1`, the growth inhibition was -16.8%.

As to `O=NN(Cc1ccc(Cl)cc1)NC1=NCCN1`, the growth inhibition is 14.3%.

On to `CC(=O)c1cc(-c2ccccn2)c(=O)n2ccccc12`, for which the growth inhibition is 15.5%.

As for `C=CC(=NC(C)C)N(C)c1ccccc1`, the growth inhibition was 13.9%.

For the compound `S=C(SSSC(=S)N(C1CCCCC1)C1CCCCC1)N(C1CCCCC1)C1CCCCC1`, the growth inhibition was 3.7%.

For the compound `C=C1C2CC[C@@]3(CC[C@@H]4[C@@]5(C)CCC[C@@]4(CN4CCO[C@H]45)[C@@H]3C2)[C@@H]1O`, the growth inhibition is -5.9%.

The values above are taken from PubChem BioAssay (NCI).
